Only some compounds are listed: those with a hit (about 5.4% of all), similar ones and a draw of the others.
PP1 inh = PP1-alpha (human) inhibition in PP5 counter-screen; P62136; purified PP1alpha, OMFP fluorescence; inhibition, % at 6.7 µM; 0.9% of 320,000 active; AID 2235;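 active = inhibition above the mean inhibition of all tested compounds plus 3 SD, computed separately for each screening campaign, cut at about 15% in these data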
Target sequence (P62136 whole entry, looked up): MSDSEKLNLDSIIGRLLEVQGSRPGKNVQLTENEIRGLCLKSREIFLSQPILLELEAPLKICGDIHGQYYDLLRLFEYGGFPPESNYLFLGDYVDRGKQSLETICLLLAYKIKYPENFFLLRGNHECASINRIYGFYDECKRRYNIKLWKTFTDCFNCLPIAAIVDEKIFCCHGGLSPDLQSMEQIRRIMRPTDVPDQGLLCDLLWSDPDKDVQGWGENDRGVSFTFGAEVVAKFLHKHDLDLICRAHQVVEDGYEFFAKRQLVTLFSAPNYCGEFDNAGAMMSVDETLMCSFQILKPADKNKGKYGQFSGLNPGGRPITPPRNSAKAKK
ALR H2O2 inh = inhibitors of human sulfhydryl oxidase ALR; P55789; inhibition, % (no concentration beside the values); AID 485317; purified ALR, DTT oxidation, H2O2 HRP-luminol luminescence; 3.8% of 290,000 active;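 active = mean replicate inhibition above about 79%, with every replicate also reaching it, limit read from the data; inconclusive = only one of the two criteria met; inactive = mean below limit and not every replicate reaching it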
Target sequence (P55789 whole entry, looked up): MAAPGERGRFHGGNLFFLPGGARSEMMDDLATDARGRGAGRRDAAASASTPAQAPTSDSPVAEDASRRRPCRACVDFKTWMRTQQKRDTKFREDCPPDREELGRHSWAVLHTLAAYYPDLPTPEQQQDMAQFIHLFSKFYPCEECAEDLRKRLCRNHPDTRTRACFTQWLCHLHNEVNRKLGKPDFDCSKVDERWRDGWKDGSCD
PP5 inh = blocks human protein phosphatase 5 activity. P53041. purified PP5c, OMFP substrate fluorescence. inhibition, % at 6.7 µM. 0.18% of 320,000 active. AID 1987;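 active = inhibition above the campaign's mean inhibition across all tested compounds plus 3 SD, cut at about 9.5% in these data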
CSC inhib = blocks cancer stem cells; cancer stem cell-like cells viability, luminescence; inhibition, % at 7.5 µM; 1.1% of 300,000 active; AID 2717; in the data active = inhibition above about 75%; inconclusive = no clear call, values can overlap the other calls; tested in HMLE shEcad cells
Calb FLC = C. albicans growth modulation with fluconazole; AID 1979; C. albicans CaCi-2 (fluconazole-resistant clinical isolate) + fluconazole, Alamar Blue growth, 48 h; growth inhibition, % (test concentration not listed); 0.57% of 300,000 active;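 active = growth inhibition above about 58% in most replicates, limit read from the data, passing the limit was not always enough; inconclusive = exactly half the replicates above a set limit; inactive = most replicates below a set limit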;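 also: all wells also contain fluconazole at 8 µg/ml as a sub-toxic cotreatment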
Each line names hits and unclear results; the compound was inactive in the other large screens.

O=c1cc(O)nc(SC23CC4CC(CC(C4)C2)C3)[nH]1	PP1 inh 15.6
CCCSc1nnc(NC(=O)CSc2sc3c(O)cc(=O)[nH]c3c2C#N)s1	ALR H2O2 inh inconclusive
COc1ccc(CCNC(=O)c2cc(-c3ccccn3)nc3c(Cl)cccc23)cc1OC	none
Cn1nc(C(F)(F)F)c(C(=O)Nc2ccc(Cl)cc2)c1Cl	Calb FLC inconclusive
CCOc1ccc(NCc2cccn2-c2nnc(N3CCC(C(=O)NCCCN4CC(C)CC(C)C4)CC3)s2)cc1 (centres undefined)	ALR H2O2 inh 100
N#C/C(=C\c1ccc(-c2ccc(F)cc2)o1)C(=O)Nc1nc(-c2cccs2)cs1	PP1 inh 15
COC(=O)C1=C(C(=O)OC)[C@@H]2N(Cc3ccccc3)c3ccccc3[C@@]23C[C@@H](C(=O)OC)N(C(=O)NC2CCCCC2)C3=N1	none
Cc1ccccc1OCCN1C(=O)C(=O)c2cccc(C)c21	PP1 inh 16.2 (no result: CSC inhib)
CCOc1cc(C2Nc3ccccc3NC3=C2C(=O)CC(C)(C)C3)ccc1O (centres undefined)	ALR H2O2 inh 89.8
COc1ccc(-c2ccnc(SCC(=O)c3ccc(OC)c(OC)c3)n2)cc1	none
O=c1ccc2cc3c4c(c2o1)CCCN4CCC3	none
COc1cc2c(cc1OC)C(c1ccc3c(c1)OCO3)C1=C(CC(C)(C)CC1=O)N2 (centres undefined)	ALR H2O2 inh 98.5
Cc1nc(Sc2ccccc2)c(C#N)c(C)c1[N+](=O)[O-]	none (no result: ALR H2O2 inh)
COc1ccc(CNC(=O)C(c2ccc(C)o2)N(C(=O)c2snc(C(N)=O)c2N)c2ccccc2OC)cc1 (centres undefined)	none
COc1ccc(/C=N/NC(=O)c2ccncc2)cc1CN1CCN(c2ccc(F)cc2)CC1	ALR H2O2 inh 99
CCC(C)N(C(=O)COc1ccccc1C#N)C1CCS(=O)(=O)C1 (centres undefined)	none
N#CC1=C(N)OC2=C(C(=O)CCC2)C1c1ccc2c(c1)OCO2 (centres undefined)	none
Cc1cc(NC(=O)C2CCN(S(=O)(=O)c3c(C)noc3C)CC2)ccc1Br	none
Cc1ccc(NC(=O)CSc2nccc(=O)[nH]2)c(S(=O)(=O)N2CCOCC2)c1	ALR H2O2 inh 98
CCOC(=O)CSc1nc2sc3c(c2c(=O)n1-c1ccccc1)CCN(C(C)C)C3	ALR H2O2 inh 100
COCCNC(=O)/C(C#N)=C/c1cc(Br)c(O)c(OC)c1	ALR H2O2 inh 82.9
CC(C)(C)C(=O)N(Cc1nc2ccccc2c(=O)[nH]1)Cc1cccs1	none
COc1ccc(CCNC(=O)c2c[nH]c3ccccc3c2=O)cc1OC	none
S=c1[nH]cc(-c2ccccc2)n1-c1ccccc1Cl	ALR H2O2 inh 90
O=c1cc(-c2c(F)c(F)c(F)c(F)c2F)oc2c(F)c(F)c(F)c(F)c12	CSC inhib 101
Cc1ccc(N(C(=O)CNC(=O)c2ccco2)C(C(=O)NC2CCCC2)c2cccnc2)cc1C (centres undefined)	none
CCc1c(C)sc(NC(=O)c2cc(C3CC3)on2)c1C#N	ALR H2O2 inh 94.4
N#C/C(=C(/O)c1cc2ccccc2o1)c1nc2ccccc2s1	CSC inhib 108
Cn1c(=O)c2c(nc(N/N=C/c3cccs3)n2Cc2ccccc2)n(C)c1=O	ALR H2O2 inh 96, Calb FLC inconclusive
Cc1nnc(SC(C)C(=O)N(C)C2CCCCC2)n1N (centres undefined)	none (no result: CSC inhib, Calb FLC)
Cc1cc(N/N=C/c2c[nH]c3ccccc23)c2ccccc2n1	none
CC1(C)CC(=O)c2cc(C(=O)NNc3ccccc3)c(=O)n(-c3ccccc3)c2C1	ALR H2O2 inh 98, Calb FLC inconclusive
CNC(=O)C1Cc2ccccc2CN1S(=O)(=O)c1ccc(OC)c(OC)c1 (centres undefined)	none
c1ccc(-c2noc(CN3CCN(c4ccccc4)CC3)n2)cc1	ALR H2O2 inh 82
Cc1ccc(Cn2nnc3c(=O)[nH]c(C4CCN(S(=O)(=O)c5ccc(C)cc5)CC4)nc32)cc1	Calb FLC 111 (no result: CSC inhib)
O=C(NNC(=O)c1c(F)cccc1F)c1sccc1-n1cccc1	none
CC1CCCC(C)N1C(=O)CSc1nc2ccccc2s1 (centres undefined)	ALR H2O2 inh 98
CCC(C)C1C(C#N)=C(N)Oc2n[nH]c(-c3ccccc3)c21 (centres undefined)	none
COC(=O)c1ccc(CSc2nc(C(F)(F)F)c3c(c2C#N)CCC3)o1	ALR H2O2 inh 98
Cc1noc(NS(=O)(=O)c2ccc(NC(=O)COc3ccccc3)cc2)c1C	none (no result: CSC inhib)
CC1CCN(S(=O)(=O)c2nnc(NC(=O)COc3ccccc3)s2)CC1	none
CC(=O)NC1CCCN(O)C(=O)/C=C(\C)CCOC(=O)C(NC(C)=O)CCCN(O)C(=O)/C=C(\C)CCOC(=O)C(NC(C)=O)CCCN(O)C(=O)/C=C(\C)CCOC1=O (centres undefined)	Calb FLC 86
CCOc1ccc(C(CC(=O)O)NC(=O)c2ccco2)cc1 (centres undefined)	none
N#C/C(=C/c1ccc(O)c([N+](=O)[O-])c1)C(=O)Nc1ccccc1	none
CN(C)c1ccc(/C=C/C=C2/SC(=S)N(c3ccccc3)C2=O)cc1	CSC inhib 82
O=C(O)/C=C/c1cn(Cc2ccccc2)nc1-c1ccc(Cl)cc1	ALR H2O2 inh 94.7
Cc1ccc(F)c([C@H]2C3C=CCC(c4ccccc4)C3C(=O)N2Cc2ccccc2)c1 (some centres undefined)	CSC inhib 121.6 (no result: ALR H2O2 inh)
COc1ccccc1-n1c(=S)[nH]c2c(sc(=S)n2-c2ccccc2)c1=O	none
COc1ccccc1C1c2ccc3ccccc3c2Oc2ncn(CCCO)c(=N)c21 (centres undefined)	none
CSc1nc(SCC(=O)NC(c2ccccc2)c2ccccc2)c2c3c(sc2n1)CN(C)CC3	PP1 inh 16, ALR H2O2 inh 93
N#CCCN(C(=O)COC(=O)C1=COCCO1)c1ccc(F)cc1	none
COc1cccc(CNC(=O)C2=Cc3cccc(OC)c3OC2)c1	ALR H2O2 inh 95.8
CCN(Cc1ccc(C#CCCO)cc1)CC1CCCN(CCc2cccc(F)c2)C1 (centres undefined)	none (no result: ALR H2O2 inh)
Cc1oc(-c2ccccc2)nc1CS(=O)CC(=O)NC1CCCC1 (centres undefined)	ALR H2O2 inh 99 (no result: CSC inhib)
NC(=O)C1CCN(C(=O)COc2ccc(Nc3ccccc3)cc2)CC1	ALR H2O2 inh 99
CC(=O)NC1C(=O)N=C(SCC(=O)Nc2cccc(Cl)c2)NC1=O (centres undefined)	ALR H2O2 inh 99
O=C(c1ccccc1N1CCOCC1)N1CCCC(Nc2ccc(F)cc2)C1 (centres undefined)	ALR H2O2 inh 98.5
Cc1ccc(NC2c3ncccc3C(=O)N2Cc2cccs2)cc1C (centres undefined)	none
CCOc1ccccc1C1C2=C(COC2=O)Nc2cc3c(cc21)OCO3 (centres undefined)	Calb FLC 82.5 (no result: ALR H2O2 inh)
CCC(C)Nc1nc2c(c(=O)n(C)c(=O)n2C)n1Cc1cccc(C)c1 (centres undefined)	ALR H2O2 inh 97
COc1ccc(OC)c(C(C)NC(=O)Nc2ccccc2)c1 (centres undefined)	none
CCOc1cc(/C=C\c2nc(O)c([N+](=O)[O-])c(=O)[nH]2)ccc1OC(C)CC (centres undefined)	ALR H2O2 inh inconclusive
O=C1NC(=S)S/C1=C\c1ccc(SCc2ccccc2)o1	CSC inhib 76.0 (no result: Calb FLC)
Cc1ccc(Sc2c(O)c3ccccc3n(C)c2=O)cc1	none (no result: PP1 inh, ALR H2O2 inh, PP5 inh, CSC inhib)
COC(=O)CSc1nc2sc3c(c2c(=O)n1-c1ccc(OC)cc1)CCN(C)C3	none (no result: PP1 inh, ALR H2O2 inh, PP5 inh, CSC inhib)
Cc1cccc(N2CCN(C(=O)CCCn3c(=O)[nH]c4ccsc4c3=O)CC2C)c1 (centres undefined)	ALR H2O2 inh 98.4
CCc1cc(-c2n[nH]c(=S)n2CC)cs1	none
CCOC(=O)c1sc(NC(=O)CSC(=S)N2CCN(C)CC2)nc1C	ALR H2O2 inh 98.8
CCCCCCCCNC(C)C(O)c1ccc(SC(C)C)cc1 (centres undefined)	CSC inhib 102
